Results published in PubChem BioAssay (NCI).
This is part of a sample that, as a whole, favours compounds with a hit. Of some 79,000 tested, about 15% had one in any assay. The source made the active and inactive calls. Rule as the data show it: active = growth inhibition above about 70%; inactive = the rest.

Key:
[1] = NCI Yeast Anticancer Drug Screen. Data for the rad52 strain (AID 147);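 also: 0% = growth of vehicle-treated control cultures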; details: S. cerevisiae rad52 mutant growth inhibition, stronger effect = higher value
In short: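 Compounds are applied to a genetically defined yeast strain lacking normal DNA damage repair, and inhibition of growth is expressed relative to cultures given vehicle only.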

[2] = NCI Yeast Anticancer Drug Screen. Data for the wt1 strain (AID 149);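 also: 0% = growth of vehicle-treated wt1 cultures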; details: S. cerevisiae wt1 strain (SPY 50644) growth inhibition, stronger effect = higher value
In short: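 wt1 yeast, compound-treated; % growth inhibition vs vehicle control.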

[3] = NCI Yeast Anticancer Drug Screen. Data for the rad50EPP+ strain (AID 151);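 also: 0% = growth of vehicle-treated control cultures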; details: S. cerevisiae rad50 mutant strain, stronger effect = higher value
In short: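 Compounds were applied to the rad50EPP+ yeast strain, which bears a defined DNA repair alteration, and growth inhibition was determined relative to vehicle-treated cultures.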

[4] = NCI Yeast Anticancer Drug Screen. Data for the mgt1 strain (AID 153); details: S. cerevisiae mgt1 mutant growth inhibition, stronger effect = higher value
In short: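 Strain: mgt1 yeast, one of a set carrying defined DNA damage repair or cell cycle control alterations. Compound-treated growth compared with vehicle.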

[5] = NCI Yeast Anticancer Drug Screen. Data for the rad50 strain (AID 155);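 also: 0% = growth of vehicle-only cultures of the same strain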; details: S. cerevisiae rad50 strain growth inhibition, stronger effect = higher value
In short: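 Genetically altered yeast (DNA repair pathway); compound treatment; growth inhibition vs vehicle ctrl.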

[6] = NCI Yeast Anticancer Drug Screen. Data for the mec2-1 strain (AID 157); details: S. cerevisiae mec2-1 strain, stronger effect = higher value
In short: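 Strain: mec2-1 (DNA repair/cell cycle alteration). Compound exposure, then growth measured; inhibition expressed relative to vehicle.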

[7] = NCI Yeast Anticancer Drug Screen. Data for the rad14 strain (AID 159);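 also: 0% = growth of vehicle-treated control cultures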; details: S. cerevisiae rad14 strain growth inhibition, stronger effect = higher value
In short: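 Test compounds were applied to a repair-deficient yeast strain. Its growth was then compared with that of cultures given vehicle alone, and inhibition was expressed relative to those controls.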

[8] = NCI Yeast Anticancer Drug Screen. Data for the sgs1 mgt1 strain (AID 161);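 also: 0% = growth of cultures given vehicle only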; details: S. cerevisiae sgs1 mgt1 strain, stronger effect = higher value
In short: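 Genetically altered yeast, compound exposure, growth inhibition relative to vehicle.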

[9] = NCI Yeast Anticancer Drug Screen. Data for the CLN2oe strain (AID 163);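 also: 0% = growth of vehicle-only control cultures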; details: S. cerevisiae CLN2oe strain, stronger effect = higher value
In short: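 Growth of a genetically modified yeast strain is measured after compound exposure and compared with cultures given vehicle alone.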

[10] = NCI Yeast Anticancer Drug Screen. Data for the cln2 rad14 strain (AID 165);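 also: 0% = growth equal to vehicle treated cultures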; details: S. cerevisiae cln2 rad14 strain, stronger effect = higher value
In short: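 Compounds are applied to the cln2 rad14 yeast strain, and growth is then compared with that of vehicle-treated cultures to give inhibition.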

[11] = NCI Yeast Anticancer Drug Screen. Data for the bub3 strain (AID 167); details: S. cerevisiae bub3 mutant strain, stronger effect = higher value
In short: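 Yeast carrying a defined mutation is treated with each compound, and growth is compared with that of vehicle-exposed cells to give inhibition.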

[12] = NCI Yeast Anticancer Drug Screen. Data for the wt2 strain (AID 169);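 also: 0% = growth of vehicle-treated yeast cultures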; details: S. cerevisiae wt2 strain growth inhibition, stronger effect = higher value
In short: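 This strain belongs to a panel of yeast strains with defined genetic alterations in DNA damage repair or cell cycle control. Compounds are applied, and growth inhibition is measured against vehicle-treated cultures.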

[13] = NCI Yeast Anticancer Drug Screen. Data for the mlh1 strain (AID 171);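 also: 0% = growth of vehicle-treated control cultures of the same strain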; details: S. cerevisiae mlh1 strain growth inhibition, stronger effect = higher value
In short: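 Growth of the mutant yeast strain after compound exposure, expressed as inhibition relative to vehicle-only controls.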

[14] = NCI Yeast Anticancer Drug Screen. Data for the sgs1 strain (AID 173);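 also: 0% = growth of vehicle-only control cultures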; details: S. cerevisiae sgs1 mutant, stronger effect = higher value
In short: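 Growth of a yeast strain bearing a defined genetic alteration is measured after compound treatment. Inhibition is expressed relative to vehicle-only controls.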

[15] = NCI Yeast Anticancer Drug Screen. Data for the mlh1 rad18 strain (AID 175); details: S. cerevisiae mlh1 rad18 strain growth inhibition, stronger effect = higher value
In short: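 Read-out is yeast growth inhibition, calculated against vehicle-only controls. The compound was applied to a strain engineered with DNA damage repair alterations.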

[16] = NCI Yeast Anticancer Drug Screen. Data for the rad18 strain (AID 177); details: S. cerevisiae rad18 mutant growth inhibition, stronger effect = higher value
In short: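 Growth of the mutant yeast strain after compound exposure, normalised to vehicle-only cultures.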

[17] = at 5.0 µM (retest, dose inferred, filed as 0.5)
[18] = at 50.0 µM (retest, dose inferred, filed as 5.0)

Measured: growth inhibition

O=C1C2CC(Cl)C(SSC3CC4C(=O)N(SC(Cl)(Cl)C(Cl)Cl)C(=O)C4CC3Cl)CC2C(=O)N1SC(Cl)(Cl)C(Cl)Cl (stereo not drawn)
inactive: [2]; at 1.2 µM 14% | [4]; at 1.2 µM 68% | [5]; at 1.2 µM 49% | [6]; at 1.2 µM 37% | [8]; [17] -9% | [9]; at 1.2 µM 40% | [10]; [17] -20% | [10]; [18] -57% | [11]; [17] -6% | [12]; at 1.2 µM 17% | [13]; at 1.2 µM 64%
active: [1]; at 1.2 µM 71% | [1]; at 3.7 µM 91% | [1]; at 11.0 µM 96% | [1]; at 33.0 µM 95% | [1]; at 100.0 µM 89% | [2]; at 3.7 µM 83% | [2]; at 11.0 µM 97% | [2]; at 33.0 µM 96% | [2]; at 100.0 µM 93% | [3]; at 1.2 µM 75% | [3]; at 3.7 µM 97% | [3]; at 11.0 µM 98% | [3]; at 33.0 µM 97% | [3]; at 100.0 µM 93% | [4]; at 3.7 µM 98% | [4]; at 11.0 µM 99% | [4]; at 33.0 µM 97% | [4]; at 100.0 µM 92% | [5]; at 3.7 µM 92% | [5]; [17] 98% | [5]; at 11.0 µM 97% | [5]; at 33.0 µM 96% | [5]; [18] 95% | [5]; at 50.0 µM 90.3% | [5]; at 100.0 µM 90% | [6]; at 3.7 µM 91% | [6]; [17] 100% | [6]; at 11.0 µM 99% | [6]; at 33.0 µM 98% | [6]; [18] 98% | [6]; at 50.0 µM 90.4% | [6]; at 100.0 µM 94% | [7]; at 1.2 µM 83% | [7]; at 3.7 µM 96% | [7]; at 11.0 µM 97% | [7]; at 33.0 µM 96% | [7]; at 100.0 µM 90% | [8]; [18] 95% | [8]; at 50.0 µM 89.5% | [9]; at 3.7 µM 96% | [9]; at 11.0 µM 98% | [9]; at 33.0 µM 97% | [9]; at 100.0 µM 90% | [10]; at 50.0 µM 84.9% | [11]; at 1.2 µM 80% | [11]; at 3.7 µM 99% | [11]; at 11.0 µM 99% | [11]; at 33.0 µM 96% | [11]; [18] 98% | [11]; at 50.0 µM 92.8% | [11]; at 100.0 µM 90% | [12]; at 3.7 µM 95% | [12]; at 11.0 µM 98% | [12]; at 33.0 µM 97% | [12]; at 100.0 µM 90% | [13]; at 3.7 µM 97% | [13]; at 11.0 µM 98% | [13]; at 33.0 µM 97% | [13]; at 100.0 µM 93% | [14]; at 1.2 µM 80% | [14]; at 3.7 µM 98% | [14]; at 11.0 µM 97% | [14]; at 33.0 µM 96% | [14]; at 100.0 µM 87% | [15]; [17] 99% | [15]; [18] 96% | [15]; at 50.0 µM 90.8% | [16]; at 1.2 µM 96% | [16]; at 3.7 µM 97% | [16]; at 11.0 µM 97% | [16]; at 33.0 µM 97% | [16]; at 100.0 µM 89%
